About 83,000 compounds went through this panel and 20% of them were active in at least one assay; those are over-represented in the sample as a whole.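 Step 1: grow cells in 96-well plates. Step 2: add test compound at a single concentration. Step 3: incubate 48 h. Step 4: record percent growth.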 A number with no mark means an inactive call. Calls of active or inactive are those of the source.

This test has as its system OVCAR-4 ovarian. Put plainly: NCI-60 one-dose screen, 48 h (100 = growth as untreated, 0 = no growth, -100 = all killed). The conditions noted are these: 10 µM unless noted. As for the experimental part:
Growth inhibition of the OVCAR-4 human tumor cell line is measured as a screen for anti-cancer activity. Cells are grown in 96 well plates and exposed to the test compound for 48 hours. Compounds are tested at a single concentration, which is 10^-5 M for most compounds. The reported endpoint is percent growth (GI% or GIPRCNT), where numbers from 0 - 100% represent growth inhibition, and numbers from -100% - 0 represent cell death. For example, a value of 40 represents 60% growth inhibition. A value of 0 means no net growth occurred over the course of the experiment. A value of -40 indicates 40% of cells at the beginning of the experiment died by the end of the experiment. A value of -100 means all cells are dead at the end of the experiment.
NCI-60 Human Tumor Cell Lines Screen was performed using the standard one-dose NCI protocol, which is described in more detail at https://dtp.cancer.gov/discovery_development/nci-60/default.htm.
Compounds with GIPRCNT values below 10 were considered active. Activity score was based on GIPRCNT using the following formula: […]
Score is 0 for GIPRCNT values of 100 or above, 50 for GIPRCNT values of 0, and 100 for GIPRCNT values of -100.
Take `COC(=O)/C=C1/CCCCC1(C)C(=O)OC` (stereo not given): the growth was 103%.

On to `CC1CCCCC[N+]12CCCC2` (stereo not given), for which the growth is 113%. In the case of `CCOC(=O)NNc1[nH]c(-c2ccc(OC)cc2)cc1C#N`, the growth was 153%.

As to `Nc1nc2c(c3ncncc13)C(c1cccc(C(F)(F)F)c1)Cc1ncncc1-2` (stereo not given), the growth was 39.8%. On to `O=C1C(Br)=CC2C1C1C3CCC3C2(Br)C12OCCO2` (stereo not given), for which the growth is 59.2%. For `COC(=O)c1ccc2[nH]c(O)c(C(=Nc3ccc(N(C)C(=O)CN4CCN(C)CC4)cc3)c3cccc(OC)c3)c2c1` the value was 25.4%. With `O=C(Nn1cnc2ccccc21)N1CCCC1`, the growth was 118%.

For the compound `CC(C)OC(=O)[C@H](C)N[P@@](=O)(OC[C@@]1(C)O[C@@H](n2cc(F)c(N)nc2=O)C[C@@H]1O[P@](=O)(N[C@@H](C)C(=O)OC(C)C)Oc1ccccc1)Oc1ccccc1`, the growth is 112%. In the case of `COc1cc(-c2nn(-c3ccc(NC(=O)Nc4cc(C(F)(F)F)cc(C(F)(F)F)c4)cc3)cc2-c2ccncc2)ccc1Cl`, the growth was -12.2% (active). For `N#Cc1c2cccnc2c2nnc3cc(Cl)c(Cl)cc3n12` the value was -4.97% (active); for `COc1cccc2c1n([O-])c1cccc(OC)c1[n+]2=O`, 50.2%; for `O=C(Nc1ccc(-n2cc(-c3ccncc3)c(-c3ccc(Cl)c(O)c3)n2)cc1)c1cc(Cl)cc(Cl)c1`, 91.8%. Consider `O=C(Oc1ccccc1)c1ccccc1Cl`, for which the growth is 108%. In the case of `COc1cc(N2C(=O)C=CC2=O)ccc1N1C(=O)C=CC1=O`, the growth is 102%. In the case of `O=C(/C=C\c1ccccc1Cl)c1ccccc1` it was 89.8%. For `NC(N)=Nc1ccc(/C=C2\C=Cc3ccccc32)cc1`, the growth was 77.7%.

As to `CCCC(=O)NNc1[nH]c(-c2cc(OC)c(OC)c(OC)c2)cc1C(=O)OCC`, the growth is 118%. Regarding `CCCCCCN(CCCCCC)CCC(=O)Nc1ccc(S(=O)(=O)c2ccc(NC(=O)CCN(CCCCCC)CCCCCC)cc2)cc1`, the growth was 77.6%.

Turning to `COC(=O)C1CC(=O)N(C(=O)Nc2ccc(Cl)cc2Cl)C1` (stereo not given), the growth is 117%. For the compound `Cc1ccc(S(=O)(=O)N/N=C2\CC3CCC2C3)cc1` (stereo not given), the growth was 115%.

Consider `NC(CSC(c1ccccc1)(c1ccccc1)c1ccccc1)C(=O)NCC(=O)O` (stereo not given), for which the growth was 100%.

`CNCCCNCCCCNCCCN1C(=O)c2ccc3c4c(ccc(c24)C1=O)C(=O)N(CCCNCc1ccccc1OC)C3=O`: the growth was -10.8% (active).

As to `COc1cc(CCNc2cnc3cc(N)cc(N)c3n2)cc(OC)c1`, the growth was 93.8%.

Consider `O=c1c2c(c3ccccc3n1-c1ccccc1)NC(=S)NC2c1ccc(Cl)cc1` (stereo not given), for which the growth is 76%. With `NC(=O)CC(NC(=O)COc1ccc(Cl)cc1Cl)C(=O)O` (stereo not given), the growth was 112%. As for `O=C(CBr)OCc1ccc([N+](=O)[O-])o1`, the growth was 77.9%. In the case of `Cc1ccc(NCc2cn(-c3ccc(C(=O)O)cc3)nc2-c2ccc(C(=O)O)cc2)cc1` it was 109%; in that of `CCCCN(CCCC)CCCNc1c2c(nc3ccc(Cl)cc13)CCCC2`, 84.7%. For `COc1cc2cc3cc4cc(OC)c(OC)cc4c(C)[n+]3cc2cc1OC` (tested in a mixture with another compound) the value was 83.8%. On to `CC(=O)c1ccc2c(c1)c1ccccc1n2C`, for which the growth is 115%.

For `COc1ccc2oc(=O)cc(CN3C(=O)S/C(=C\c4ccc(Cl)cc4)C3=O)c2c1`, the growth was 91.7%.

Take `C/C(CCC(=O)O)=N/Nc1ccc([N+](=O)[O-])cc1`: the growth is 66.3%.

For the compound `COc1cc2ncnc(-n3ncc4cc(NC(=O)Nc5ccc(Cl)c(C)c5)ccc43)c2cc1OC`, the growth was 98.3%. On to `CCC1(CC)C(OC)NC(Br)=C(C#N)C1(C#N)C(N)=O` (stereo not given), for which the growth is 110%. Consider `NCCCOc1cc2ccccc2cc1C(=O)Nc1ccc(Cl)cc1OC(=O)c1cc2ccccc2cc1OCCCN`, for which the growth was -74.4% (active). For `O=C(/C=C1\C(=O)N(Cc2ccc([N+](=O)[O-])cc2)c2ccccc21)c1ccc(OCCN2CCCC2)cc1` the value was 64.9%. As to `C=CCN(C)C`, the growth was 115%. As for `COC(=O)c1ccc2[nH]c(O)c(C(=Nc3ccc(N(C)C(=O)CN4CCN(C)CC4)cc3)c3ccc(N)cc3)c2c1`, the growth is 73.7%. In the case of `CC(=O)OC1/C=C\CC/C=C\C1` (stereo not given) it was 107%.

In the case of `CCN(CC)C(=O)C1(C)CCCC2(C)c3cc(OC(C)=O)ccc3CCC12` (stereo not given), the growth was 71.2%.

The values are drawn from PubChem BioAssay (NCI).
